6 compounds from PubChem BioAssay (NCATS) can be followed below.

The nature of test [1]: NFAT Signaling Pathway (AID 444; active = well fitted curve in either direction with a large enough effect, not every such curve was filed as active;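 note: carbachol stimulus at about its EC50 of 1 µM final; % is set by controls: 0 for no effect and ±100 for the full control effect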). The conditions noted are these: Jurkat NFAT-bla M1, carbachol, beta-lactamase ratio, 5 h; at 38 µM (top of the series). An outline of the steps: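 Jurkat cells with NFAT-driven β-lactamase reporter and co-expressed M1 receptor, stimulated with carbachol (final 1 uM, ~EC50), compound titration, 5 h at 37 °C. CCF4 loaded 1 h at RT; 460/530 nm ratio gave %activity and AC50.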

For test [2], the target named is Cytochrome P450 2C9 (Homo sapiens) (UniProt P11712). Nature of the test: qHTS Assay for Inhibitors and Substrates of Cytochrome P450 2C9 (AID 883). Note: % is set by controls: 0 for no effect and ±100 for the full control effect; nearly all actives have a fitted effect of over 60% in size. An outline of the steps: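 Human CYP2C9 (10nM) with Luciferin-H at 100uM (its KM) in 25mM KPO4; compound preincubated 10 min at 37C, then NADPH regeneration for 60 min at 37C. Luciferin read by luminescence after detection reagent; normalized to 57uM sulphaphenazole as full inhibition.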

The target in test [3] is Cytochrome P450 2C19 (Homo sapiens) (UniProt P33261). Nature of the test: qHTS Assay for Inhibitors and Substrates of Cytochrome P450 2C19 (AID 899). Note: nearly all actives have a fitted effect of over 60% in size. Note: potency is the fitted concentration of half-maximal effect. An outline of the steps: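 5 nM human CYP2C19 with 10uM Luciferin-H EGE (at KM) in 50mM KPO4, compound preincubated 10 min at 37C, then NADPH regeneration for 60 min at 37C. Luciferin read by luminescence after detection reagent; normalized to 57uM ketoconazole as full inhibition.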

A short description of test [4]: qHTS Assay for Identification of Small Molecule Agonists for Thrombopoietin (TPO) Signaling Pathway (AID 917). Note: % is set by controls: 0 for no effect and ±100 for the full control effect. An outline of the steps: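 Murine Ba/F3 cells expressing human TPO receptor and GPIIb-promoter luciferase, IL-3-starved overnight, given compound plus TPO at 26 pM (EC50). After 24 h at 37 C, 5% CO2, luminescence read.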
In test [5] the target is Muscarinic acetylcholine receptor M1 (Rattus norvegicus) (UniProt P08482). Nature of the test: qHTS Assay for Antagonists of Acetylcholine Muscarinic M1 Receptor: Kinetic Measurement of Intracellular Calcium Response (AID 943).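 Note: Fluo-4 calcium signal as peak divided by basal fluorescence over 4 min; nearly all actives have a fitted effect of over 75% in size.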 An outline of the steps: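 Intracellular calcium flux, recorded with Fluo-4 in a kinetic plate reader, served as signal; the response to carbachol at EC80 (100 nM final) was taken as maximal over minimal fluorescence after a 10 min compound pre-incubation in rat M1-CHO cells.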

Test [6] shares this target. Nature of the test: qHTS Assay for Antagonists of Acetylcholine Muscarinic M1 Receptor: Measurement of IP-One Response (AID 944). Note: nearly all actives have a fitted effect of over 75% in size. An outline of the steps: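 Steps: plate transfected CHO-M1 cells overnight; add test compound, 10 min; add carbachol (200 nM, EC80) in stimulation buffer with LiCl; incubate 30 min; add labelled IP1 tracer and anti-IP1 antibody in lysis buffer; read HTRF after 10 min.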

The target in test [7] is Pyruvate kinase PKM (Homo sapiens) (UniProt P14618). Nature of the test: qHTS Assay for Activators of Human Muscle Pyruvate Kinase (AID 954; active = well fitted curve in the direction sought with a large enough effect, not every such curve was filed as active;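 note: 0% = uninhibited enzyme and -100% = no enzyme or full thiadiazolimine inhibition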). An outline of the steps: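 Luminescence from a luciferase ATP-detection/stop reagent reported PKM2 activity. Reactions contained 0.1 nM purified human enzyme, 0.5 mM PEP, 0.1 mM ADP and 7 mM MgCl2 at pH 7.2, run 1 h at RT.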
The target of test [8] is Alpha-galactosidase (Coffea arabica) (UniProt Q42656). Nature of the test: Counterscreen for Glucocerebrosidase Inhibitors: qHTS Assay for Coffee Bean alpha-Galactosidase at pH 4.5 (AID 957).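 Note: plate controls were enzyme alone for no effect and no enzyme for full effect.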 An outline of the steps: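 AC50 values derive from Hill-equation modeling of concentration-response data, normalized to no-enzyme and full-activity controls. The pH 4.5 citrate assay used 2 nM coffee bean enzyme and 80 uM fluorogenic substrate for 20 min.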

Test [9] has the same target. Nature of the test: Counterscreen for Glucocerebrosidase Inhibitors: qHTS Assay for Coffee Bean alpha-Galactosidase at pH 5.9 (AID 998).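 Note: plate controls were uninhibited enzyme for no effect and no-enzyme basal signal for full effect.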 An outline of the steps:
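Green coffee bean enzyme (2 nM) with 4-methylumbelliferyl alpha-D-galactopyranoside (80 uM) in 50 mM citric acid, 0.005% Tween-20, pH 5.9, 20 min at room temperature; compounds 0.7 nM–77 uM. Stopped at pH 10, fluorescence Ex365/Em440; Hill-fit AC50.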

Test [10] has as its target DNA repair nuclease/redox regulator APEX1 (Homo sapiens) (UniProt P27695). Nature of the test: qHTS Validation Assay for Inhibitors of the Human Apurinic/apyrimidinic Endonuclease 1 (APE1) (AID 1705;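 note: TAMRA fluorescence gain over two minutes as APE1 cuts a quenched THF abasic duplex; % is set by controls: 0 for no effect and ±100 for the full control effect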). An outline of the steps: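 Fluorogenic double-stranded THF abasic-site substrate (5'-TAMRA/3'-BHQ-2), 50 nM final. Enzyme preincubated with compound 15 min at room temperature, then substrate added. Kinetic fluorescence (ex 525/em 598 nm) read three times at 60 s intervals; activity taken as third-minus-first read difference.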

A short description of test [11]: Counterscreen for APE1 Inhibitors: Fluorescent Dye Displacement Validation Assay (AID 1707).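 Note: plate controls were ThO with dsDNA and no compound for no effect and ThO without dsDNA for full effect.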 An outline of the steps:
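Thiazole Orange displacement from dsDNA: 250 nM ThO with 50 nM TAMRA-labelled abasic-site (tetrahydrofuran) duplex in 50 mM Tris-HCl pH7.5, 50mM NaCl, 2 mM MgCl2, 0.01% Tween-20. Loss of endpoint fluorescence (ex 480 nm, em 540 nm) flags DNA binders.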

Test [12] in a line: qHTS for differential inhibitors of proliferation of Plasmodium falciparum line Dd2 (AID 1882).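 Note: compound exposure of 72 h on infected erythrocytes; plate controls were DMSO vehicle for no effect and 0.29 µM artemisinin for full effect; nearly all actives have a fitted effect of over 65% in size.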 The conditions noted are these: Potency: Plasmodium falciparum Dd2 proliferation inhibition. An outline of the steps:
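SYBR Green I DNA fluorescence read-out, ex 485/em 535 nm. Signals were normalized to 0.29 uM artemisinin and DMSO wells, then corrected using vehicle-only plates flanking each stack. Parasite growth ran 72 h in erythrocytes before lysis.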

Test [13] concerns the target Ferritin light chain (Equus caballus) (UniProt P02791). Nature of the test: qHTS Validation Assay for Identification of Novel General Anesthetics (AID 2323). Note: % is set by controls: 0 for no effect and ±100 for the full control effect. An outline of the steps: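 Horse-spleen apoferritin (10 uM) in PBS with 50% saturated 1-aminoanthracene; compounds pin-transferred, 10 min at room temperature. Fluorescence read at 380/535 nm, normalized to free 1-AMA and 1-AMA/apoferritin values; four-parameter Hill fit.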

The target of test [14] is ATP-dependent DNA helicase Q1 (Homo sapiens) (UniProt P46063). Nature of the test: qHTS Validation Assay for Inhibitors of RecQ-Like Dna Helicase 1 (RECQ1) (AID 2353).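 Note: plate controls were DMSO vehicle for no effect and enzyme-free control for full effect.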 An outline of the steps: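 50 nM RECQ1T1 preincubated 15 min with compound in Tris pH 8.0 buffer with MgCl2, DTT, Tween-20 and 2.5 ug/ml poly(dI-dC); started with 200 nM TAMRA/BHQ-2 forked duplex and 2 mM ATP. Unwinding read as fluorescence (525/598 nm), two reads 2 h apart.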

For test [15], the target named is RecQ-like DNA helicase BLM (Homo sapiens) (UniProt P54132). Nature of the test: qHTS Validation Assay for Inhibitors of Bloom's syndrome helicase (BLM) (AID 2364).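 Note: plate controls were DMSO vehicle for no effect and enzyme-free control for full effect.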 An outline of the steps:
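50 nM BLM preincubated 15 min at room temperature with compound in pH 8.0 Tris buffer containing 2.5 ug/ml poly(dI-dC); started with 200 nM TAMRA/BHQ-2 forked duplex and 2 mM ATP (final). Unwinding read as TAMRA fluorescence increase, two reads 2 h apart.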

Test [16] is described as follows: Validation screen for inhibitors of Lassa infection (AID 463096; calls by dose curve; note: % is set by controls: 0 for no effect and ±100 for the full control effect).
For test [17], the target named is Transient receptor potential cation channel subfamily V member 1 (Homo sapiens) (UniProt Q8NER1). Nature of the test: HTS Assay for Compounds that Act as Enhancers of the Vanilloid Receptor 1 (AID 488979). Note: 0% is about no effect. An outline of the steps: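 TRPV1 cells loaded with Fluo-8 calcium dye; compound added and Ca2+ signal (ex 480/em 520 nm) followed 3 min, then capsaicin at EC20 added and read 2 more min to detect enhancement.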

The target of test [18] is Thyrotropin-releasing hormone receptor (Homo sapiens) (UniProt P34981). Nature of the test: qHTS for Small Molecule Agonists and Allosteric Enhancers of Human TRH Receptor: Validation Screen for Agonists (AID 493127;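 active = calcium activation more than 3 SD above the typical response in the agonist read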;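 note: intracellular calcium rise by fluo-8 fluorescence before TRH EC20 addition; 0% is about no effect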). The following applies: TRH receptor agonist cell assay; at 2 µM; hits give high values. An outline of the steps: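 Gq-coupled calcium mobilization in TRHR cells after compound addition, monitored kinetically with fluo-8 dye on an FDSS reader.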

Molecules are shown by their SMILES. Where “and” joins values, the source holds several entries; their conditions need not be identical. Equal values may be shown once. A number with no mark means an inactive call. Records with an inconclusive call do not appear. Calls of active or inactive are those of the source. Unless noted, calls come from the whole dose curve; as a rule, active = well fitted curve in the direction sought with a large enough effect; inconclusive = small, poorly fitted or top-dose-only effect, or another doubt; inactive = no such curve, though single readings can be large; an effect the other way counts as inactive or inconclusive.

Chain of Cytochrome P450 2C9 (Homo sapiens) (P11712 whole entry, looked up): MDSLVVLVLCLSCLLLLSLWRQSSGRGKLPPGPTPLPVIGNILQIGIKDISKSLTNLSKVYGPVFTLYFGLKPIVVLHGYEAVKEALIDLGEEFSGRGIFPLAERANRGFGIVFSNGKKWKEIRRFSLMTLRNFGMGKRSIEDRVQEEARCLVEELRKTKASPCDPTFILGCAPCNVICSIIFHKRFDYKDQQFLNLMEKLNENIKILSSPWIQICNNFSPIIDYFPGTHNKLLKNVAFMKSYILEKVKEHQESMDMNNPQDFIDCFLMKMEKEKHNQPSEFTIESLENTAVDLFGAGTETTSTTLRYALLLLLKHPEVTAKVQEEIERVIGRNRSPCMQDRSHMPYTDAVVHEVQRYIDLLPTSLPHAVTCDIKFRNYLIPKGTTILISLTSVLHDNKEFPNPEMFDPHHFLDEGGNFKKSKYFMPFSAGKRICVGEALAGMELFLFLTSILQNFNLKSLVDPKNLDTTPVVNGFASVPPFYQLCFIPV
Chain of Muscarinic acetylcholine receptor M1 (Rattus norvegicus) (P08482 whole entry, looked up): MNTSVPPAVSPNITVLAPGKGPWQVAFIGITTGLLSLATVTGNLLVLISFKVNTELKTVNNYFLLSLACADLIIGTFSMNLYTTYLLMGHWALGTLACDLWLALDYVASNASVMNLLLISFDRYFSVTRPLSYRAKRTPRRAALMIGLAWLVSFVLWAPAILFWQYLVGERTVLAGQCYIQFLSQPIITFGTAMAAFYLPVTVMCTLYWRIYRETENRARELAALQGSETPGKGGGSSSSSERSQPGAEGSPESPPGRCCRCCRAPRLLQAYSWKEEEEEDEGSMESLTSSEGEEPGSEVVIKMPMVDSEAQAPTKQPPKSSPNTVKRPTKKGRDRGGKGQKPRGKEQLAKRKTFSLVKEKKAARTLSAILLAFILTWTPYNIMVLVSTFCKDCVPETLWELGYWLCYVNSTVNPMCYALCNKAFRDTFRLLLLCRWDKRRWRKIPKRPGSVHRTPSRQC
Chain of Alpha-galactosidase (Coffea arabica) (Q42656 whole entry, looked up): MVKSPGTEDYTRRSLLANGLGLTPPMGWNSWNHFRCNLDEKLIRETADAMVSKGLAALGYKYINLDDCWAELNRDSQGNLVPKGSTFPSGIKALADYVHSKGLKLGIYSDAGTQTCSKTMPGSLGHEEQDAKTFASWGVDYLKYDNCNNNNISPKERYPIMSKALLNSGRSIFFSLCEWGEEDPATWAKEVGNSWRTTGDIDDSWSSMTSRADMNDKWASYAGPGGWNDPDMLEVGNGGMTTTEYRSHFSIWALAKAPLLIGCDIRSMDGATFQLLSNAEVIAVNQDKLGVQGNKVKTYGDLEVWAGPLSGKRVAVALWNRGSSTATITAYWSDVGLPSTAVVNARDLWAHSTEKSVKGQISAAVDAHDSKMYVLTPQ
Chain of Cytochrome P450 2C19 (Homo sapiens) (P33261 whole entry, looked up): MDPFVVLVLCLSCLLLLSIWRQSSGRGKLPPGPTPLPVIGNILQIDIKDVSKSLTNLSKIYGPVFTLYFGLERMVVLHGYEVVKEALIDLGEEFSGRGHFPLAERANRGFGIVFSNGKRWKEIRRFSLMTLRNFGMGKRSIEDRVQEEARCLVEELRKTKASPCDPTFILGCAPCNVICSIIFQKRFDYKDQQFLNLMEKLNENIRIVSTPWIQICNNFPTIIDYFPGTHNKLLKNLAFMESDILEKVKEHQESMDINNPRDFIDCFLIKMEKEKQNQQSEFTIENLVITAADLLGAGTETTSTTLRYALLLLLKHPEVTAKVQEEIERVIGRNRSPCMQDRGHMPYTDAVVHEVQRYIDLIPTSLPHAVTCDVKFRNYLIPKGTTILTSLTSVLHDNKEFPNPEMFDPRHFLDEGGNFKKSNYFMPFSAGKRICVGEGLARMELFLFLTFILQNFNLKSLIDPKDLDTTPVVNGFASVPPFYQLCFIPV
Chain of Pyruvate kinase PKM (Homo sapiens) (P14618 whole entry, looked up): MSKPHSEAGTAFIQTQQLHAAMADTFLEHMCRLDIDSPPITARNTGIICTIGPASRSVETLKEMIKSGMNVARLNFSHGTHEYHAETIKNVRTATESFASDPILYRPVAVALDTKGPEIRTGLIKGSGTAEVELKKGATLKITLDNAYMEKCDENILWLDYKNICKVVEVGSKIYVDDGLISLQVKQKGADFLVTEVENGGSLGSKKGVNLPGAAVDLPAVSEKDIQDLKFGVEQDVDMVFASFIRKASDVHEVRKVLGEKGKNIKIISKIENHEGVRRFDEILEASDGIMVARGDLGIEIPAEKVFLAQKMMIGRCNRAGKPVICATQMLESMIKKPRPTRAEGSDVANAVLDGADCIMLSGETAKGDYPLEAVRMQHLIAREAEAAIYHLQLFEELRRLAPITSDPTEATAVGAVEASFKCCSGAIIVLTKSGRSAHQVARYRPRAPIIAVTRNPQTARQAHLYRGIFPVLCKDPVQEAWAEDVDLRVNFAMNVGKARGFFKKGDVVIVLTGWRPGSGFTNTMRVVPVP
Chain of ATP-dependent DNA helicase Q1 (Homo sapiens) (P46063 whole entry, looked up): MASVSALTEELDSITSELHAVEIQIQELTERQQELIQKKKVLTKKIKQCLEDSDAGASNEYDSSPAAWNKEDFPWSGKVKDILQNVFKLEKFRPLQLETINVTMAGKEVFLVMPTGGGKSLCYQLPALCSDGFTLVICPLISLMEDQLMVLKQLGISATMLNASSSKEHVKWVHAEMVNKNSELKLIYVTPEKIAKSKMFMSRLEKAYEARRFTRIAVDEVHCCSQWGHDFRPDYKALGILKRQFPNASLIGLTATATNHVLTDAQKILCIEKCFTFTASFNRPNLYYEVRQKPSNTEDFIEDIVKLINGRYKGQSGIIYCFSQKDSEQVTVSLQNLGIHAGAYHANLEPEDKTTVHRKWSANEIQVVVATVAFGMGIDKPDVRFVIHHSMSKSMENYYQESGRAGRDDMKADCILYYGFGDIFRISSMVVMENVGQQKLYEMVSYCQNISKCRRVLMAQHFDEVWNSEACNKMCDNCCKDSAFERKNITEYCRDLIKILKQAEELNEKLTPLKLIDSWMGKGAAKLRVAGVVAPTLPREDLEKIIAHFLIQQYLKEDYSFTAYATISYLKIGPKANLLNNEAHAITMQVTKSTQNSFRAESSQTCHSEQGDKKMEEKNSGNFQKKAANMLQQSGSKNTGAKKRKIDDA
Chain of Ferritin light chain (Equus caballus) (P02791 2-175 limits assumed): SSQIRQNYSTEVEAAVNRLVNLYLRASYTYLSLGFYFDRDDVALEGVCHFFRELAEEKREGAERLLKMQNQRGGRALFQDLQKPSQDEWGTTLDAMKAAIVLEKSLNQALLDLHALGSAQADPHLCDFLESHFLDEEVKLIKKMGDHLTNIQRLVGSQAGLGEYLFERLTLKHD
Chain of Thyrotropin-releasing hormone receptor (Homo sapiens) (P34981 whole entry, looked up): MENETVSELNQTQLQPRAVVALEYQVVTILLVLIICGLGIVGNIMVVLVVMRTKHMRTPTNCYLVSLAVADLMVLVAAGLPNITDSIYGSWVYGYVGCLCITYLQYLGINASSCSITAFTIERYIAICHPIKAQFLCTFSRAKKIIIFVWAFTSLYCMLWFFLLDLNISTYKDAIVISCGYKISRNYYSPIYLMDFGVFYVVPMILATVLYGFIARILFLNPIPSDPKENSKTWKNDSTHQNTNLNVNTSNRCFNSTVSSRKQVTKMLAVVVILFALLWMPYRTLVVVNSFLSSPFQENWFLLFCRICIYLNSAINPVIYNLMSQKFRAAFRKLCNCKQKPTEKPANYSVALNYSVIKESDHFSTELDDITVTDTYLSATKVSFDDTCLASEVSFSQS
Chain of RecQ-like DNA helicase BLM (Homo sapiens) (P54132 whole entry, looked up): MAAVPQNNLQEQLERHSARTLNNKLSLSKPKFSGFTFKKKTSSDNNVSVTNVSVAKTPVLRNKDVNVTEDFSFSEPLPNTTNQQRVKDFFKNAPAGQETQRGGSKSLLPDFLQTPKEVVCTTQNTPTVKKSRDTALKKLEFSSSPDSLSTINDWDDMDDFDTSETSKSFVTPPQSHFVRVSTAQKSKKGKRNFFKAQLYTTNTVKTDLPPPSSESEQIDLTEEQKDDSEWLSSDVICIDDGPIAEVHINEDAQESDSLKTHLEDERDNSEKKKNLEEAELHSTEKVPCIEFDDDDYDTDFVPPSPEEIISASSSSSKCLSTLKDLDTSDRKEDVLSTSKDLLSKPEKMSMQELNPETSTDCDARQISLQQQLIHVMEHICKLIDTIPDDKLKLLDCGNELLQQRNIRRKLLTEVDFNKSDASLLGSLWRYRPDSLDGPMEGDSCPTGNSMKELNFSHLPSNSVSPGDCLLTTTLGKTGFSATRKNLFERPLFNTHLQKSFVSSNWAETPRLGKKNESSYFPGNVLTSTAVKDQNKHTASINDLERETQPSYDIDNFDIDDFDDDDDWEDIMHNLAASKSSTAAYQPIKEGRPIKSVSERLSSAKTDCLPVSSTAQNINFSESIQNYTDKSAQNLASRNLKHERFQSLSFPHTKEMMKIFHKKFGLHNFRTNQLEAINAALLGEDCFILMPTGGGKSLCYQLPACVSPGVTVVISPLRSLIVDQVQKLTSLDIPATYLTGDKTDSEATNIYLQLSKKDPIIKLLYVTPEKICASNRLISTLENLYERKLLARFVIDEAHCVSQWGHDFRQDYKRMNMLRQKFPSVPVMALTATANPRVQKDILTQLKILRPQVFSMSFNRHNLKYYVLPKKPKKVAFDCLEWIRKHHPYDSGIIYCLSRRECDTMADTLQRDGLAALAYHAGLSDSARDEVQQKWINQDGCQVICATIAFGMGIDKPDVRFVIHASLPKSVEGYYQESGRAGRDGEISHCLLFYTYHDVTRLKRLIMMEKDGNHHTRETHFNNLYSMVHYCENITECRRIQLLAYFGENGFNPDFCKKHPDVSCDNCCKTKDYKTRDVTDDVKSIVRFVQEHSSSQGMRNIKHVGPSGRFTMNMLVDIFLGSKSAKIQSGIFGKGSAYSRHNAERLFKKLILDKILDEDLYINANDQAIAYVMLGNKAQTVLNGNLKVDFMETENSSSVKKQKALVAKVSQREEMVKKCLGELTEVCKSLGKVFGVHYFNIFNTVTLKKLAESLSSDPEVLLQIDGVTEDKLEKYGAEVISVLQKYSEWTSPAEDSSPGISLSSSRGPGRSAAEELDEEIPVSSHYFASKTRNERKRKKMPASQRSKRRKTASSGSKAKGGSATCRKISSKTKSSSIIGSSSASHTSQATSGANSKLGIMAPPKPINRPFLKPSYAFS

In the case of `CCOC(=O)c1ncn2c1[C@H]1CCCN1C(=O)c1cc(OC)ccc1-2`, the activity change, negative = inhibition in test [1] is 7.15%. Also, the Potency result in [2], in test [3], in test [5] and in test [6] was “inactive” each time. In addition, the compound was called inactive in [4], in test [7], in [8] and in test [9].

Turning to `NC[C@H](CC(=O)O)c1ccc(Cl)cc1`, the Potency in test [3] was 2.51 µM (active).

On to `N[C@H](C(=O)O)c1cc(=O)[nH]o1`, for which the Potency entry in [2], in [3], in test [5] and in [6] was “inactive” throughout. The result in test [4], in [7], in [8] and in test [9] was inactive.

As for `N[C@H](Cc1o[nH]c(=O)c1Cl)C(=O)O`, the Potency in test [3] was 1.26 µM (active).

As to `N[C@H](CP(=O)(O)O)C(=O)O`, the Potency result in [2], in test [3], in test [5] and in test [6] was “inactive” throughout. Further, the outcome in [4], in test [7], in test [8] and in test [9] was inactive.

`N[C@H](CCCCCP(=O)(O)O)C(=O)O`: in test [1], the activity change, negative = inhibition was 7.92% and -0.366%. In addition, the Potency entry in test [2], in test [3], in test [5], in test [6], in test [10] and in test [11] was “inactive” in each case. Besides, the Potency result in test [12], in test [14], in test [15] and in test [16] was “inactive” in each case. The outcome in test [4], in [7], in [8], in [9], in test [13] and in test [17] was inactive. In [18], the activation was -0.125%.
